# According to paper PMC7862700, “An all-to-all approach to the identification of sequence-specific readers for epigenetic DNA modifications on cytosine”:
# How the values were obtained:
# Test in all cases: DAPPL (digital affinity profiling via proximity ligation, sequencing); 10 mM Tris-HCl pH 7.5, 50 mM NaCl, 1 mM DTT, 4% glycerol, room temperature, 30 min; GST-TFs on glutathione beads, 16-mer random dsDNA library, 0.1% formaldehyde crosslink after washing; high values mean tight binding
# FLI1 = molecular target: T1, FLI1 (Homo sapiens, UniProt Q01543 1-452); details: protein: recombinant; tags: N-terminal GST; dsDNA, one strand shown
# T1 sequence: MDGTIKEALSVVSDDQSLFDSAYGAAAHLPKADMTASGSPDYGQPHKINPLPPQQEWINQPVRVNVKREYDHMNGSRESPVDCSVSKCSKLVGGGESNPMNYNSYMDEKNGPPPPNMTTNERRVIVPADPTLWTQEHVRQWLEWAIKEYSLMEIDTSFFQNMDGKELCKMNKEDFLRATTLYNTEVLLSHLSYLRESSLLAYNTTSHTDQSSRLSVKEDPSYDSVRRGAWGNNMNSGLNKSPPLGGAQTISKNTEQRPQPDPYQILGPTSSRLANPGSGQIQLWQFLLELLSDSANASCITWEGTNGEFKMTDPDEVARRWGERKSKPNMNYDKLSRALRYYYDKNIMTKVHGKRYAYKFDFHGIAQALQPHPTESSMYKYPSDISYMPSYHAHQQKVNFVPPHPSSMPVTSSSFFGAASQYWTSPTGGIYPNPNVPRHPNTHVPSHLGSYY
# Method in brief: (§1)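 Beads coated with glutathione captured GST-fused human transcription factors that had been expressed in yeast, and the factors were then given DNA barcodes and pooled with a tag-only sample. The pools were incubated with 200 nmole of a random double-stranded 16-mer DNA library in Tris/NaCl/DTT/glycerol buffer for 30 min at room temperature, washed, crosslinked with 0.1% formaldehyde and proximity-ligated with BsaI/T4 ligase at 37 °C for 1 h. PCR amplification and Illumina NextSeq500 sequencing came last. Binding signal is each hexamer's read frequency for a factor divided by its frequency for the tag-only sample.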
# ELK1 = molecular target: T2, ELK1 (Homo sapiens, UniProt P19419 1-428); details: protein: recombinant; tags: N-terminal GST; dsDNA, one strand shown
# T2 sequence: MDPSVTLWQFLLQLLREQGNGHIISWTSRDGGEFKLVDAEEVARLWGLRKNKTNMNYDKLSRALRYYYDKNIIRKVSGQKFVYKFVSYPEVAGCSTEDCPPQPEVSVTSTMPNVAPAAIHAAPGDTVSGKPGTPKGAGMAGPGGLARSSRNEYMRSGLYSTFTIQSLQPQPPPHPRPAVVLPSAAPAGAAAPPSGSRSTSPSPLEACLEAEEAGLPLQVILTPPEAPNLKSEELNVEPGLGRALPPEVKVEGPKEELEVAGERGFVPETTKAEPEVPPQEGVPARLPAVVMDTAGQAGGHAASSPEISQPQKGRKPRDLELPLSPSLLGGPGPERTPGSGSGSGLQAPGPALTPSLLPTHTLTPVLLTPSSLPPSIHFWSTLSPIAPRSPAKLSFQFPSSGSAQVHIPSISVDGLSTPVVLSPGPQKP
# Method in brief: as §1
# GABPA = molecular target: T3, GABPA (Homo sapiens, UniProt Q06546 1-454); details: protein: recombinant; tags: N-terminal GST; dsDNA, one strand shown
# T3 sequence: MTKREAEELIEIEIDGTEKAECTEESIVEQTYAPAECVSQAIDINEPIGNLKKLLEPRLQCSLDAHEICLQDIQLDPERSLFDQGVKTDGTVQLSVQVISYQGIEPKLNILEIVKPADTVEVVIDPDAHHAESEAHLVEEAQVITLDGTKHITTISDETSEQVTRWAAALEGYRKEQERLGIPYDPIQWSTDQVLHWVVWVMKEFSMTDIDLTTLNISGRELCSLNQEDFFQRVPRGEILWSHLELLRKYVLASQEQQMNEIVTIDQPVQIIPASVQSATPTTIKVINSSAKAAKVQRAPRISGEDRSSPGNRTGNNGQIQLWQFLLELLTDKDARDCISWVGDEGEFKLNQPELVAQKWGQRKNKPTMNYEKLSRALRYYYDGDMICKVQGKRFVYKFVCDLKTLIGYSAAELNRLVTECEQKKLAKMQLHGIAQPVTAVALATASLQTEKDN
# Method in brief: as §1
# ERG = molecular target: T4, ERG (Homo sapiens, UniProt P11308 1-479); details: protein: recombinant; tags: N-terminal GST; dsDNA, one strand shown
# T4 sequence: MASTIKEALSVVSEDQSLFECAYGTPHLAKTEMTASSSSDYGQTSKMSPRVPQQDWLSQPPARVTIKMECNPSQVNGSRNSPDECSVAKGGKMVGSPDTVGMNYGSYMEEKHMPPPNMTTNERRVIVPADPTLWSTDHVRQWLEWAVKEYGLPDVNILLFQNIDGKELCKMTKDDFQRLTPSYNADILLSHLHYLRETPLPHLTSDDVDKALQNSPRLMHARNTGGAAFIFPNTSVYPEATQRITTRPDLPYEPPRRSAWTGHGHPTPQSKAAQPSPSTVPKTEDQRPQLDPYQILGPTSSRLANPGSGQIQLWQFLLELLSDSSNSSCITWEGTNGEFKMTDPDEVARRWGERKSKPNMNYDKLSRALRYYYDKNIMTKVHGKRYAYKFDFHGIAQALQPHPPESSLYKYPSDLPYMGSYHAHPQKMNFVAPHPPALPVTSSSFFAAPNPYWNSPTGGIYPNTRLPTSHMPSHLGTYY
# Method in brief: as §1
# ELF1 = ELF1 (Homo sapiens, UniProt P32519 1-619); details: protein: recombinant; tags: N-terminal GST; dsDNA, one strand shown
# ELF1, sequence (P32519 whole entry): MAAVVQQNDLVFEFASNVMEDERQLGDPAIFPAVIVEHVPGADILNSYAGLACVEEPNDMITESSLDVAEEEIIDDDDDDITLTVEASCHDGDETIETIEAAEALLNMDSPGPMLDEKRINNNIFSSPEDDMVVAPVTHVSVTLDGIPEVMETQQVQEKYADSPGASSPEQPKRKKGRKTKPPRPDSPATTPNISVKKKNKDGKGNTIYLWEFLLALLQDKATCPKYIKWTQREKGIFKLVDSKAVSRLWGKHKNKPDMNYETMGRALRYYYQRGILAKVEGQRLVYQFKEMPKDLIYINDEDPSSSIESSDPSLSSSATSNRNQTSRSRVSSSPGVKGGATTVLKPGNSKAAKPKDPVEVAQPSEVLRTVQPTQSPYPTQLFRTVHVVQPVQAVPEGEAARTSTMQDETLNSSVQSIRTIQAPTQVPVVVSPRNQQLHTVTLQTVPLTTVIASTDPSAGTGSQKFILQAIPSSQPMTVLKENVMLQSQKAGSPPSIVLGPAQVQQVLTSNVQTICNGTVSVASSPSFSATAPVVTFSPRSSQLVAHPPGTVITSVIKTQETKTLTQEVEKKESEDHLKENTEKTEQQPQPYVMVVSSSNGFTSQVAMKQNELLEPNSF
# Method in brief: as §1
# EHF = molecular target: T5, EHF (Homo sapiens, UniProt Q9NZC4 1-300); details: protein: recombinant; tags: N-terminal GST; dsDNA, one strand shown
# T5 sequence: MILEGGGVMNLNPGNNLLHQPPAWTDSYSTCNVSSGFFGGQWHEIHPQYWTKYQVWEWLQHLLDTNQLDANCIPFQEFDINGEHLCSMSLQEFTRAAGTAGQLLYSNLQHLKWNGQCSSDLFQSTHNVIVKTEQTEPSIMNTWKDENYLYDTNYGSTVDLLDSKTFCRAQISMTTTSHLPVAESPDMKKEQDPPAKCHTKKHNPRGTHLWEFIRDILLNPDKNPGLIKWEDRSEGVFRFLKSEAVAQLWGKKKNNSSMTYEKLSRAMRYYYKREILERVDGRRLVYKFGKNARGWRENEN
# Method in brief: as §1
# SPI1 = SPI1 (Homo sapiens, UniProt P17947 1-270); details: protein: recombinant; tags: N-terminal GST; dsDNA, one strand shown
# Method in brief: as §1
# SPIB = SPIB (Homo sapiens, UniProt Q01892 1-262); details: protein: recombinant; tags: N-terminal GST; dsDNA, one strand shown
# SPIB, sequence (Q01892 whole entry): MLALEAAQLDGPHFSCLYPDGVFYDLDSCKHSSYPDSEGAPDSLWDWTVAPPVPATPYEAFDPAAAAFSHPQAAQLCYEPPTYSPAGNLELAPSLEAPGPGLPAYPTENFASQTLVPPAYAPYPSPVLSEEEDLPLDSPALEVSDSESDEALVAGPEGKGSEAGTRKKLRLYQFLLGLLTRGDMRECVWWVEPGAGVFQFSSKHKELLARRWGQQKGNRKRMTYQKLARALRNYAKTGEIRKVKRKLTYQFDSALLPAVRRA
# Method in brief: as §1
# ELK3 = molecular target: T6, ELK3 (Homo sapiens, UniProt P41970 1-407); details: protein: recombinant; tags: N-terminal GST; dsDNA, one strand shown
# T6 sequence: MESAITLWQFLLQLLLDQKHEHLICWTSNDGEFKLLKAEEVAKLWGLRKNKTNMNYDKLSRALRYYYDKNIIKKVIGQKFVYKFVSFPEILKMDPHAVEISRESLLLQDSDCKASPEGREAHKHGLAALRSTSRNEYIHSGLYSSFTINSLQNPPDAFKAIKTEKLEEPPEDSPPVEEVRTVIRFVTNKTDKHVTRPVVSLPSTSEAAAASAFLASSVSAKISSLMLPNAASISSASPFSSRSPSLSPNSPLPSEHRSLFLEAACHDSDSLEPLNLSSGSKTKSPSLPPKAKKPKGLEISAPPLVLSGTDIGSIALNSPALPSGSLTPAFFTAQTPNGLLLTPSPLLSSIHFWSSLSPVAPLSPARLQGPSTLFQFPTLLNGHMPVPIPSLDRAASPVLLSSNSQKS
# Method in brief: as §1
# FEV = molecular target: T7, FEV (Homo sapiens, UniProt Q99581 1-238); details: protein: recombinant; tags: N-terminal GST; dsDNA, one strand shown
# T7 sequence: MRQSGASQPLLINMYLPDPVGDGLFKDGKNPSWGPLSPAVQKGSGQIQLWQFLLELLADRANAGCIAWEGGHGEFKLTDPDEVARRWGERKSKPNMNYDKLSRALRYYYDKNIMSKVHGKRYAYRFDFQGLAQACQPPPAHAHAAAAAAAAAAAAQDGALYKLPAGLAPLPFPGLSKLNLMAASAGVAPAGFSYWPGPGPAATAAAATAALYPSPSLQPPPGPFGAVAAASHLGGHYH
# Method in brief: as §1
# ETV5 = ETV5 (Homo sapiens, UniProt P41161 1-510); details: protein: recombinant; tags: N-terminal GST; dsDNA, one strand shown
# ETV5, sequence (P41161 whole entry): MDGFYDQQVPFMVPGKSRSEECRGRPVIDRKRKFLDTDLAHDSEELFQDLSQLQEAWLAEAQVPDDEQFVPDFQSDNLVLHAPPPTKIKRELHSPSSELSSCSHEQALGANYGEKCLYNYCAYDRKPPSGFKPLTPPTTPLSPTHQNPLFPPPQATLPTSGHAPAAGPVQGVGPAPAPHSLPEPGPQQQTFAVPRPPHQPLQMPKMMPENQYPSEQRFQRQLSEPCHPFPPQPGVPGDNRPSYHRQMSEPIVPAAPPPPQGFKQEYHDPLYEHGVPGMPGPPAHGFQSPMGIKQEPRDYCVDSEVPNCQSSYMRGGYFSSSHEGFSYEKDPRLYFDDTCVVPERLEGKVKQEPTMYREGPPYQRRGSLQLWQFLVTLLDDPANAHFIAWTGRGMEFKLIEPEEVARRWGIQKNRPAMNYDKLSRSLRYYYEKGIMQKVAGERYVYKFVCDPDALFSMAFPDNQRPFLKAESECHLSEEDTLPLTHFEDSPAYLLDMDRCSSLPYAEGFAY
# Method in brief: as §1
# HSF1 = HSF1 (Homo sapiens, UniProt Q00613 1-529); details: protein: recombinant; tags: N-terminal GST; chain copies: 3; dsDNA, one strand shown
# HSF1, sequence (Q00613 whole entry): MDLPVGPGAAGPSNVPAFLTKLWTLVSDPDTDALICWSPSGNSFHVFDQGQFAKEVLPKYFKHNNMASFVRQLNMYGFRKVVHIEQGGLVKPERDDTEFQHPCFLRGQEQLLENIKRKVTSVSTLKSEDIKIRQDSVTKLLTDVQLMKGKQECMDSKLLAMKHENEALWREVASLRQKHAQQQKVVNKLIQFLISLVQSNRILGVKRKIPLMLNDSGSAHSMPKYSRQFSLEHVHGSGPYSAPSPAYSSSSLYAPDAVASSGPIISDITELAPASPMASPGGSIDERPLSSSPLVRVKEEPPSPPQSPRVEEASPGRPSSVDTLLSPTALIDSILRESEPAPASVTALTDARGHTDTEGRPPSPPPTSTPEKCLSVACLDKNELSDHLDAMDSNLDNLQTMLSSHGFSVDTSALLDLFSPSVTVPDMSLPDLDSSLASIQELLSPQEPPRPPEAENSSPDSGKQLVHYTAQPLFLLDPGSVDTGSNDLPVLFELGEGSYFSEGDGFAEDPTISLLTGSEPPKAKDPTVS
# Method in brief: as §1
# SPIC = molecular target: T8, SPIC (Homo sapiens, UniProt Q8N5J4 1-248); details: protein: recombinant; tags: N-terminal GST; dsDNA, one strand shown
# T8 sequence: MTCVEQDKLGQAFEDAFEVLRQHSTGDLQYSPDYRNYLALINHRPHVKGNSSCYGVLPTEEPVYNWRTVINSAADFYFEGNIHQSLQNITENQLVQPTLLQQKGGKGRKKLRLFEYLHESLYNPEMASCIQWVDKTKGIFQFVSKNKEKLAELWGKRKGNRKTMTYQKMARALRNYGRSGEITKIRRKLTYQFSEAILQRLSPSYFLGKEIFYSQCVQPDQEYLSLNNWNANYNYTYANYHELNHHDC
# Method in brief: as §1
# ELF4 = ELF4 (Homo sapiens, UniProt Q99607 1-663); details: protein: recombinant; tags: N-terminal GST; dsDNA, one strand shown
# ELF4, sequence (Q99607 whole entry): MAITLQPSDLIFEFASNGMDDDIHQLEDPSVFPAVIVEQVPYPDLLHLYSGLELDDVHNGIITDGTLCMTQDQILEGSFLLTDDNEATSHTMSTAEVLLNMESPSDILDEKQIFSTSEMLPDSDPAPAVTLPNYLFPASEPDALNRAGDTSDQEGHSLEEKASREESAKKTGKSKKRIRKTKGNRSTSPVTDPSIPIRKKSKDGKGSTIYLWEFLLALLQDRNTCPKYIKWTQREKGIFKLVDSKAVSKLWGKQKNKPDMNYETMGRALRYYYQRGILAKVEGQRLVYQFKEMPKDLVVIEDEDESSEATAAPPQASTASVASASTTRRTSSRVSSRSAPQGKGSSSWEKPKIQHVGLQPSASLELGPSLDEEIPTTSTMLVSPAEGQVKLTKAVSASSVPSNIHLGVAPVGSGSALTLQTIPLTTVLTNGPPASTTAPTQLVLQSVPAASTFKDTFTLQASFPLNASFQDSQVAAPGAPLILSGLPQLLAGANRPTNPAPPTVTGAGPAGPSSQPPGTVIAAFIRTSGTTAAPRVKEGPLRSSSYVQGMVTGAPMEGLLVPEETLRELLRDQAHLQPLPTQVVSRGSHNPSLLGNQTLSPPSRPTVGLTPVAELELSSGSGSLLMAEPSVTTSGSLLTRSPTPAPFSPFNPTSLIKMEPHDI
# Method in brief: as §1
# ELK4 = molecular target: T9, ELK4 (Homo sapiens, UniProt P28324-2 1-405); details: protein: recombinant; tags: N-terminal GST; dsDNA, one strand shown
# T9 sequence: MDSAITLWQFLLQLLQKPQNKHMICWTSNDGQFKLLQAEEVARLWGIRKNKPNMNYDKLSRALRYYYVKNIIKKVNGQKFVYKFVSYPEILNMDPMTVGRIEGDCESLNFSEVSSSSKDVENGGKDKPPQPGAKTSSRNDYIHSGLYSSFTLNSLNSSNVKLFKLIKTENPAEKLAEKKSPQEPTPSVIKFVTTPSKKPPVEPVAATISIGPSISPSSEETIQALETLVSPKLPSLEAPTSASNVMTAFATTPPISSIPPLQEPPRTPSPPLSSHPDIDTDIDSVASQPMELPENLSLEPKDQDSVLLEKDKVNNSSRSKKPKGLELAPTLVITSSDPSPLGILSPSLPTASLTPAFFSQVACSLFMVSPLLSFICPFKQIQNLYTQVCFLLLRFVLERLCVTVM
# Method in brief: as §1
# ETV2 = molecular target: T10, ETV2 (Homo sapiens, UniProt O00321 1-342); details: protein: recombinant; tags: N-terminal GST; dsDNA, one strand shown
# T10 sequence: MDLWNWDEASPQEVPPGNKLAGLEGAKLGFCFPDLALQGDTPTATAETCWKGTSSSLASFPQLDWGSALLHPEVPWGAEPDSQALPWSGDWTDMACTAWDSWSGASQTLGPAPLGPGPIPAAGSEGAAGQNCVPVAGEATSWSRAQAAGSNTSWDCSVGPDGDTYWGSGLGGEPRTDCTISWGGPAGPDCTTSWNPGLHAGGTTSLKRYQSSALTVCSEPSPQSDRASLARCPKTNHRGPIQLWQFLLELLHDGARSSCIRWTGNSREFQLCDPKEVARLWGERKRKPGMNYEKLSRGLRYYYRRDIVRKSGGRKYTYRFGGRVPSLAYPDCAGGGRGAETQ
# Method in brief: as §1
# ELF3 = molecular target: T11, ELF3 (Homo sapiens, UniProt P78545 1-371); details: protein: recombinant; tags: N-terminal GST; dsDNA, one strand shown
# T11 sequence: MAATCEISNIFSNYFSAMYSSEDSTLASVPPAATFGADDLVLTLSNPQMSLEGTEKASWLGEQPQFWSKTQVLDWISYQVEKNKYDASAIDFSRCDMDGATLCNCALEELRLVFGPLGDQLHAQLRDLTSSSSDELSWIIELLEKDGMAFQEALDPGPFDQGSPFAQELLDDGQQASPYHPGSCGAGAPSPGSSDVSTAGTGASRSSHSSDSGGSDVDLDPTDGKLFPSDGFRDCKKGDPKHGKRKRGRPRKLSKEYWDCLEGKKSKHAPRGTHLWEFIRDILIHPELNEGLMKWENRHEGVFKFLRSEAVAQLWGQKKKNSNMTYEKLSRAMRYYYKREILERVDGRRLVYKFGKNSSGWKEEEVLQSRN
# Method in brief: as §1
# CRX = CRX (Homo sapiens, UniProt O43186 1-299); details: protein: recombinant; tags: N-terminal GST; dsDNA, one strand shown
# CRX, sequence (O43186 whole entry): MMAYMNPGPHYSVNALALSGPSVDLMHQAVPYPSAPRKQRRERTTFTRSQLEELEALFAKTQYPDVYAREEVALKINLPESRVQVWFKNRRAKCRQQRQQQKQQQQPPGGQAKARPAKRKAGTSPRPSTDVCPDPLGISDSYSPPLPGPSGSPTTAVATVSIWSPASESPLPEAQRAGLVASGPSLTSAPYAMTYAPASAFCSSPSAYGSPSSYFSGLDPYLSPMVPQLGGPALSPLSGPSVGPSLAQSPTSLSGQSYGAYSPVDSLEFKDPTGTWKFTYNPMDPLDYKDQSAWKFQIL
# Method in brief: as §1
# ETV1 = ETV1 (Homo sapiens, UniProt P50549 1-477); details: protein: recombinant; tags: N-terminal GST; dsDNA, one strand shown
# ETV1, sequence (P50549 whole entry): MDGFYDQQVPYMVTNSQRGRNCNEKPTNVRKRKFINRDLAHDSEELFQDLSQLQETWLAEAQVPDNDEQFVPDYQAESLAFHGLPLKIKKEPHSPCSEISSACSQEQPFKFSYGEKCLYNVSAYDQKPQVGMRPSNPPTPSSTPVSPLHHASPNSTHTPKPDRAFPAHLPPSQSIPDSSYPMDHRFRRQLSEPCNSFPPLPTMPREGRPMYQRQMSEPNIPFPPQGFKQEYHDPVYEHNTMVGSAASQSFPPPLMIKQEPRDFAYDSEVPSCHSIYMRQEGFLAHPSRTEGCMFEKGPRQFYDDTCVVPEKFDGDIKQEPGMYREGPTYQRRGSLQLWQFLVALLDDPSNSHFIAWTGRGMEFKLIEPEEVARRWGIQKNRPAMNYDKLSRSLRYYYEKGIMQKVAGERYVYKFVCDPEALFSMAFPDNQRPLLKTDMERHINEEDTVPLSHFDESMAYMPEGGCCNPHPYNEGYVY
# Method in brief: as §1
sequence,measurement,setting,value
CCTAGC,binding signal,FLI1,"1.18 fold enrichment (6-mer frequency, TF over GST control)"
same,binding signal,ELK1,"1.1 fold enrichment (6-mer frequency, TF over GST control)"
same,binding signal,GABPA,"1.31 fold enrichment (6-mer frequency, TF over GST control)"
same,binding signal,ERG,"1.14 fold enrichment (6-mer frequency, TF over GST control)"
same,binding signal,ELF1,"1.24 fold enrichment (6-mer frequency, TF over GST control)"
same,binding signal,EHF,"1.2 fold enrichment (6-mer frequency, TF over GST control)"
same,binding signal,SPI1,"1.04 fold enrichment (6-mer frequency, TF over GST control)"
same,binding signal,SPIB,"1.26 fold enrichment (6-mer frequency, TF over GST control)"
same,binding signal,ELK3,"1.22 fold enrichment (6-mer frequency, TF over GST control)"
same,binding signal,FEV,"1.18 fold enrichment (6-mer frequency, TF over GST control)"
same,binding signal,ETV5,"1.15 fold enrichment (6-mer frequency, TF over GST control)"
same,binding signal,HSF1,"1.17 fold enrichment (6-mer frequency, TF over GST control)"
same,binding signal,SPIC,"1.17 fold enrichment (6-mer frequency, TF over GST control)"
same,binding signal,ELF4,"1.16 fold enrichment (6-mer frequency, TF over GST control)"
same,binding signal,ELK4,"1.13 fold enrichment (6-mer frequency, TF over GST control)"
same,binding signal,ETV2,"1.13 fold enrichment (6-mer frequency, TF over GST control)"
same,binding signal,ELF3,"1.12 fold enrichment (6-mer frequency, TF over GST control)"
same,binding signal,CRX,"1.02 fold enrichment (6-mer frequency, TF over GST control)"
same,binding signal,ETV1,"1.13 fold enrichment (6-mer frequency, TF over GST control)"
